PfM18AAP inh-1: PfM18AAP inhibitors, malaria aminopeptidase, primary screen, biochemical, QFRET, recombinant enzyme. inhibition, % at 7.35 µM. actives 1.2% (n = 290,000). M18 aspartyl aminopeptidase (Plasmodium falciparum 3D7). H-Glu-NHMec fluorogenic cleavage. AID 1822, 2009;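 active means inhibition above the campaign mean inhibition over all tested compounds plus 3 SD, cut at about 28% in these data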;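 further: 0% = plate median of test compound wells and 100% = 2 mM ZnCl2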
ALR H2O2 inh: inhibitors of human ALR sulfhydryl oxidase, primary screen, biochemical, H2O2 detection, HRP-luminol luminescence, single point | AID 485317, 2010 | purified ALR, DTT oxidation | FAD-linked sulfhydryl oxidase ALR (Homo sapiens), P55789 | actives 3.8% (n = 290,000) | inhibition, % (concentration not given with the values);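 active means mean replicate inhibition above about 79%, with every replicate also reaching it, limit read from the data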
Yeast superoxide: reduction of superoxide in aged yeast, primary screen, HTS; S. cerevisiae aged cells, superoxide DHE fluorescence; hits give low values; superoxide response (% of plate mean), % at 10 µM; actives 0.18% (n = 330,000);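 active means superoxide response under a set limit, about three screen SD below normal, cut at about 65% in these data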;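 further: yeast aged for seven days with compound at 30 °C before DHE staining; 100% = average MFI of all compound-treated wells on the plate with controls excluded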
A3A deaminase: APOBEC3A ssDNA deaminase inhibitors, primary screen, selectivity assay for APOBEC3G inhibitor project, biochemical, FAM/TAMRA oligo cleavage fluorescence; DNA dC->dU-editing enzyme APOBEC-3A (Homo sapiens), P31941; inhibition, % at 20 µM; recombinant A3A, FAM/TAMRA ssDNA deamination fluorescence; actives 0.41% (n = 330,000);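 active means at least 40% inhibition at 20 µM here, with at most 30% in a related deaminase screen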;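 further: plate controls were A3A with DMSO for no effect and wells lacking A3A enzyme for full effect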
NRP1-CendR mod: modulators of CendR peptide binding to NRP-1, primary screen, biochemical, fluorescence polarization, uHTS; Neuropilin-1 (Homo sapiens), O14786; FAM-RPARPAR peptide binding to NRP-1; inhibition, % at 25 µM; actives 0.85% (n = 360,000);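 active means inhibition or corrected inhibition above about 18%, plus a signal ratio from 0.5 to 1.5, limit read from the data, passing the limit was not always enough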
A3G deaminase: APOBEC3G DNA deaminase inhibitors, primary screen, biochemical, fluorescence, single-stranded DNA substrate, uHTS. actives 0.28% (n = 330,000). inhibition, % at 20 µM. recombinant A3G, ssDNA deamination FAM/TAMRA fluorescence. DNA dC->dU-editing enzyme APOBEC-3G (Homo sapiens), Q9HC16;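 active means inhibition of at least 40% at 20 µM, with no more than 30% in the related APOBEC3A deaminase screen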;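 further: plate controls were DMSO wells with A3G for no effect and wells lacking A3G enzyme for full effect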
Target sequence (Q9HC16 whole entry, looked up): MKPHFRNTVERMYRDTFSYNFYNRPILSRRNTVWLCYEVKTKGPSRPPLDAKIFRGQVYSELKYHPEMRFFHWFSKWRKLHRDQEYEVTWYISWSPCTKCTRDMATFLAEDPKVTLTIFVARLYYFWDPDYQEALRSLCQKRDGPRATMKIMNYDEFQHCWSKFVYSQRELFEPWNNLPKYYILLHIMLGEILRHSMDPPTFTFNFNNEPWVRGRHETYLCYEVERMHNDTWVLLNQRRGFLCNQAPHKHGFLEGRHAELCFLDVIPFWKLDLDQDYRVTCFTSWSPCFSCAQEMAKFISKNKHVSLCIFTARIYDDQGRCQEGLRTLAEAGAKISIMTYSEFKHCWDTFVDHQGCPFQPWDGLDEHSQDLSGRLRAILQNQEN
PfM18AAP inh-2: PfM18AAP inhibitors, malaria aminopeptidase, confirmation, biochemical, QFRET, recombinant enzyme, triplicate. AID 2170, 2009. shares compounds with PfM18AAP inh-1. H-Glu-NHMec fluorogenic cleavage. actives 28% (n = 2,400). inhibition, % at 7.35 µM;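 active means mean inhibition over replicate wells above the hit cutoff set for the earlier primary screen, cut at about 29% in these data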;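 further: 0% = median of test compound wells and 100% = 2 mM ZnCl2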
CTSL1 counter: cathepsin L1 inhibitors, retest, confirmation, counter-screen for PFM18AAP inhibitor project, biochemical, QFRET, triplicate; shares compounds with PfM18AAP inh-1; AID 2178, 2009; inhibition, % at 5.96 µM; 2,400 tested, under 10 active; purified cathepsin L1, Z-Leu-Arg-MCA fluorescence;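 active means average inhibition across replicates above the hit cutoff set in the earlier primary screen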;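 further: 0% = median of test compound wells and 100% = Z-Phe-Ala-diazomethylketone 1 µM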
Target sequence (P07711 whole entry, looked up): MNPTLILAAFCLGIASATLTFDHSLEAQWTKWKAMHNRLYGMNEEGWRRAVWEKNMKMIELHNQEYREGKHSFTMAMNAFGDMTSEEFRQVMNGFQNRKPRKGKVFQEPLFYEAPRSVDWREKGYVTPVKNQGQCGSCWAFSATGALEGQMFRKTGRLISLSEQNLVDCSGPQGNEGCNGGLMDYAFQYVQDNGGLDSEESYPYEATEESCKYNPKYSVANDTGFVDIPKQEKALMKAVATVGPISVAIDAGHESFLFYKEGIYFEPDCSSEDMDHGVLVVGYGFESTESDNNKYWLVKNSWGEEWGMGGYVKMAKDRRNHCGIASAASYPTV
* hit, by the source's call. In the library only some 5.2% were active in any assay of this set; here they are far more common.

`O=C1CCCN1CCC12CC3CC(CC(C3)C1)C2` gave PfM18AAP inh-1 -1.5, ALR H2O2 inh -9.7, Yeast superoxide 95.3, A3A deaminase 0.5, NRP1-CendR mod -17.0 and A3G deaminase 17.5.
`COc1ccc(CN(C)Cc2c(O)ccc3ccccc23)cc1` gave PfM18AAP inh-1 47.3*, ALR H2O2 inh 49.9, Yeast superoxide 107.6, A3A deaminase -3.4, NRP1-CendR mod 12.0, A3G deaminase -6.5, PfM18AAP inh-2 -64.0 and CTSL1 counter -2.5.
Screening COC(=O)COn1c(SCC(=O)OC)nc2ccccc2c1=O returned PfM18AAP inh-1 6.2, ALR H2O2 inh 3.7, Yeast superoxide 92.2, A3A deaminase -7.5, NRP1-CendR mod -9.1 and A3G deaminase -8.3.
COc1ccc(/C=N/n2cnn(Cc3ccccc3Cl)c2=S)cc1 was read as PfM18AAP inh-1 33.7*, ALR H2O2 inh -9.6, Yeast superoxide 96.2, A3A deaminase 1.5, NRP1-CendR mod 3.7, A3G deaminase 1.2, PfM18AAP inh-2 -50.2 and CTSL1 counter -3.1.
`Cc1cc(C)nc(SC/C=C/c2ccccc2)n1` gave PfM18AAP inh-1 34.2*, ALR H2O2 inh -12.5, Yeast superoxide 97.8, A3A deaminase -3.3, NRP1-CendR mod 3.8, A3G deaminase -1.3, PfM18AAP inh-2 -16.6 and CTSL1 counter -1.0.
`O=C(NCc1ccc2c(c1)OCO2)C1CCN(c2ccc(S(=O)(=O)N3CCCC3)cc2)CC1` gave PfM18AAP inh-1 7.7, ALR H2O2 inh -4.0, Yeast superoxide 105.6, A3A deaminase 1.3, NRP1-CendR mod 0.6 and A3G deaminase -0.1.
For Cc1cccc(Nc2nc(-c3ccc(O)c(O)c3)cs2)n1 the results were PfM18AAP inh-1 54.5*, ALR H2O2 inh 98.8*, Yeast superoxide 97.8, A3A deaminase -0.4, NRP1-CendR mod 11.9, A3G deaminase -6.0, PfM18AAP inh-2 27.8 and CTSL1 counter -4.5.
CN1OC[C@@H]2CN3C(=O)N(c4cccc5ccccc45)c4ccccc4[C@@H]3C[C@@H]21 was read as NRP1-CendR mod 0.2.
For Cc1nnc(NC(=O)CSc2n[nH]c(-c3ccccc3C)n2)s1 the results were PfM18AAP inh-1 1.7, ALR H2O2 inh 2.3, Yeast superoxide 89.8, A3A deaminase -1.8, NRP1-CendR mod -4.9 and A3G deaminase -14.9.
`COc1cccc(C(c2c(N)[nH]c(=S)[nH]c2=O)c2c(N)[nH]c(=S)[nH]c2=O)c1` gave PfM18AAP inh-1 33.1*, ALR H2O2 inh inconclusive, Yeast superoxide 110.1, A3A deaminase -3.5, NRP1-CendR mod -26.2, A3G deaminase 25.7, PfM18AAP inh-2 -1.8 and CTSL1 counter 6.6.
Screening Cc1cccc2sc(NNC(=O)c3ccc(S(=O)(=O)N4CCc5ccccc5C4)cc3)nc12 returned PfM18AAP inh-1 36.6*, ALR H2O2 inh -21.7, Yeast superoxide 109.2, A3A deaminase 0.7, NRP1-CendR mod -10.8, A3G deaminase 4.1, PfM18AAP inh-2 -42.4 and CTSL1 counter -1.6.
For O=C(CN(c1ccccc1)S(=O)(=O)c1ccccc1)Nc1ccccc1C(=O)NCc1ccco1 the results were PfM18AAP inh-1 0.2, ALR H2O2 inh -3.8, Yeast superoxide 98.5, A3A deaminase 2.0, NRP1-CendR mod -19.3 and A3G deaminase -3.7.
Cc1oc2c(O)c(O)ccc2c(=O)c1-c1ccc(Cl)cc1 was read as PfM18AAP inh-1 43.9*, ALR H2O2 inh 98.9*, Yeast superoxide 94.1, A3A deaminase -1.1, NRP1-CendR mod -71.5, A3G deaminase 2.8, PfM18AAP inh-2 19.0 and CTSL1 counter -2.6.
Screening O=C(COc1ccc(/C=N/NS(=O)(=O)c2ccccc2)cc1)N1CCOCC1 returned PfM18AAP inh-1 8.5, ALR H2O2 inh 7.3, Yeast superoxide 84.4, A3A deaminase 0.1, NRP1-CendR mod 11.4 and A3G deaminase -0.6.
For Cc1cc(C)nc(NNC2=CC(=[N+]3CCCCC3)CC(C)(C)C2)n1 the results were PfM18AAP inh-1 56.0*, ALR H2O2 inh 98.8*, Yeast superoxide 112.8, A3A deaminase 2.1, NRP1-CendR mod 12.8, A3G deaminase -1.7, PfM18AAP inh-2 39.8* and CTSL1 counter 1.1.
Screening C=CCn1c(-c2c[nH]c3ccccc23)n[nH]c1=S returned PfM18AAP inh-1 11.1, ALR H2O2 inh 27.6, Yeast superoxide 104.5, A3A deaminase -8.2, NRP1-CendR mod 7.2 and A3G deaminase 19.1.
`Cc1ccc(S(=O)(=O)Nc2ccc3c(c2)C(=O)N([C@@H](C)CO)C[C@@H](C)[C@@H](CN(C)C(=O)NC(C)C)OCCCC[C@H](C)O3)cc1` gave NRP1-CendR mod -1.0.
NC(=O)c1sc2nc3c(c(-c4ccco4)c2c1N)CCC3 was read as PfM18AAP inh-1 32.5*, ALR H2O2 inh -21.5, Yeast superoxide 98.9, A3A deaminase 9.3, NRP1-CendR mod -12.1, A3G deaminase 18.8, PfM18AAP inh-2 -26.5 and CTSL1 counter -5.5.
Screening COc1ccc(N2CCN(c3nc4ccccc4n3CC(=O)c3ccccc3)CC2)cc1 returned PfM18AAP inh-1 -7.6, ALR H2O2 inh 54.6, Yeast superoxide 94.7, A3A deaminase -4.2, NRP1-CendR mod 7.7 and A3G deaminase -4.6.
`O=C(COc1ccccc1C(=O)N/N=C\c1ccc(O)c(O)c1)N/N=C/c1ccc(O)c(O)c1` gave PfM18AAP inh-1 75.8*, ALR H2O2 inh 98.9*, Yeast superoxide 100.1, A3A deaminase -1.9, NRP1-CendR mod -75.3, A3G deaminase -0.2, PfM18AAP inh-2 74.0* and CTSL1 counter -0.1.
For Cc1cc(NC(=O)CSc2nnc(-c3ccc(O)cc3)o2)no1 the results were PfM18AAP inh-1 37.9*, ALR H2O2 inh -9.2, Yeast superoxide 104.0, A3A deaminase -9.4, NRP1-CendR mod 5.6, A3G deaminase -5.9, PfM18AAP inh-2 -48.1 and CTSL1 counter -6.5.
`Cc1cccc2sc(NNC(=O)c3ccc4c(c3)OCCO4)nc12` gave PfM18AAP inh-1 33.7*, Yeast superoxide 86.4, A3A deaminase -3.7, NRP1-CendR mod 9.4, A3G deaminase -11.3, PfM18AAP inh-2 -12.6 and CTSL1 counter -5.8.
